Compound activity deposited in PubChem BioAssay by several laboratories.
In the library only some 2.2% were active in any assay of this set; here they are far more common.
SKN-1 inh: inhibitors of C. elegans SKN-1; inhibition, % at 21.8 µM; C. elegans VP596 Pgst-4::GFP/RFP ratio, acrylamide-induced, 24 h; 360,000 compounds, 0.49% hits;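 active means interference check ratio from 0.5 to 1.5 plus GFP to RFP signal ratio inhibition reaching or exceeding a fixed threshold, cut at about 30% in these data, passing the limit was not always enough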
HGIII-sPLA2 inh: Blocks human group III sPLA2 activity. QFRET BODIPY PC-A2 liposome hydrolysis, fluorescence. inhibition, % at 12.2 µM. 370,000 compounds, 0.56% hits;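 active means inhibition above mean plus 3 SD of compounds lying within the high and low control bounds, cut at about 19% in these data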;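 further: 0% = median of test compound wells and 100% = no enzyme DMSO wells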
Target sequence (Q9NZ20 whole entry, looked up): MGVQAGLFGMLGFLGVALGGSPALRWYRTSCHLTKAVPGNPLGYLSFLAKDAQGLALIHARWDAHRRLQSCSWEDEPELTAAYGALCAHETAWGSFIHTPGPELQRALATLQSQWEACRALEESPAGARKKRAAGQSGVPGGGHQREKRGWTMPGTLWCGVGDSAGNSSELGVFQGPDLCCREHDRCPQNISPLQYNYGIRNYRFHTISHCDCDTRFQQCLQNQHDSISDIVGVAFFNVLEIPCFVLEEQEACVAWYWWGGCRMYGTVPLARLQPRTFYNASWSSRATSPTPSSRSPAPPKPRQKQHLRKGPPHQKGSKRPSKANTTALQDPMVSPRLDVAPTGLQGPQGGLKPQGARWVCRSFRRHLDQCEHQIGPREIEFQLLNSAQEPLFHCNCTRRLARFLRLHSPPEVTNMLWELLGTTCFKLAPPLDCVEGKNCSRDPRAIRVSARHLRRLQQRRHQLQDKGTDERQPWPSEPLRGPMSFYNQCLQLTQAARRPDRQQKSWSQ
SUMO Mot1 rescue: SUMOylation pathway inhibition by Mot1-301 growth rescue; S. cerevisiae Mot1-301 growth rescue, ATP luminescence, 38.5C; percent above DMSO median, 100 means doubled; growth rescue, % at 18.8 µM; 320,000 compounds, 1% hits;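 active means every valid replicate shows activation above 250% relative to neutral control wells; inactive means the rest, any valid replicate at or below 250%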;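 further: OY570 slx delta 5 strain wells were the positive control but not used for scaling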
Efflux pump mplx: antifungal efflux pump inhibition, Nile Red retention; S. cerevisiae Candida pump triplex; 330,000 compounds, 0.44% hits; inhibition, % at 10 µM; AID 485275;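 active means plate passing quality check with inhibition over a set limit, or well fluorescence over plate mean plus 4 SD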;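 further: Nile Red retained in pooled yeast measured as flow cytometry median fluorescence; 0% = buffer negative control and 100% = Enniatin B positive control; higher means more Nile Red kept so more efflux inhibition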
Yeast Mot1 SUMO: SUMO pathway inhibitors in yeast Mot1-301 growth | AID 493004 | growth activity, percent, % at 42 µM | shares compounds with SUMO Mot1 rescue | S. cerevisiae Mot1-301 galactose growth, ATP luminescence, 24 h; -100 = growth of slx-deleted rescue strain | 2,300 tested, under 10 active;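 active means Signal drops as the depositor expects, and the fitted half-maximal dose is no more than ten times the top valid tested dose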;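 further: more negative values mean stronger growth rescue toward the control strain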
The depositor's hits bear a star; . = no result given; + = active, no number.

SMILES	SKN-1 inh	HGIII-sPLA2 inh	SUMO Mot1 rescue	Efflux pump mplx	Yeast Mot1 SUMO
COC(=O)C1C(c2ccc(OC)c(OC)c2)NC(c2ccc(OC)c(OC)c2)C(C(=O)OC)S1(=O)=O (centres undefined)	-2	-7	520*	0	0
Nc1cc[n+](CC(=O)Nc2ccccc2)cc1	0	2	799*	0	1
Cc1cc(NC(=O)CSc2ncn(-c3ccccc3)n2)no1	-5	4	925*	0	0
COc1ccc2c(c1)[C@H]1[C@H](CO2)[C@H](c2ccccc2)[C@]2(C)C(=O)Nc3cc(C)ccc3C(=O)N12	18	-2	463*	0	-1
CCOC(=O)C1CCN(C(=O)c2sccc2Cl)CC1	-1	18	567*	0	1
O=c1c2ccccc2nc(SCc2nnc(-c3ccccc3)o2)n1-c1ccc(F)cc1F	31	-13	466*	0	0
COc1ccc(CCC(=O)Nc2ccc3c(c2)OCO3)cc1	-7	15	563*	0	-1
Cn1c(=O)oc2ccc(S(=O)(=O)Nc3ccc(Cl)cc3[N+](=O)[O-])cc21	.	8	.	.	.
COc1cccc(Nc2nc(C)nc3c2oc2ccccc23)c1	7	-1	451*	0	-1
COc1cc(NC(=O)C2CCCN(S(=O)(=O)c3ccc(Br)s3)C2)cc(OC)c1 (centres undefined)	.	-13	.	.	.
COc1cccc(C2c3c(oc4ccccc4c3=O)C(=O)N2c2ccccn2)c1 (centres undefined)	7	20*	-8	0	.
COc1cc(NC(=O)C2CCCN(S(=O)(=O)c3cc(OC)ccc3OC)C2)cc(OC)c1 (centres undefined)	.	-11	.	.	.
COc1ccc(C(=O)O)cc1S(=O)(=O)NCCN(C)C	-10	11	824*	0	0
C/C(CC(=O)Nc1cccc(Cl)c1Cl)=N\NC(=O)c1ccccc1C	5	-3	452*	0	0
O=C(OCC(=O)N1CCN(c2ccccc2)CC1)c1nc(Cl)ccc1Cl	5	5	641*	0	0
CC(=O)NCCc1nc2cc(NC(=O)c3ccc(F)cc3)ccc2n1C	-1	16	741*	0	0
CSc1ncc(-c2ccccc2)cn1	27	3	80	0	.
N#C/C(=C/c1ccc(N2CCCCC2)o1)C(=O)Nc1ccc(Cl)cc1	35	-23	587*	0	0
COc1ccc(C(=O)Nn2c(SCC(=O)NCc3ccccc3)nc3ccccc3c2=O)cc1	-5	-15	+	0	0
CC1=CC2=NC(=O)/C(=C\c3cc(C)n(-c4ccccc4)c3C)C(=N)N2O1	15	18	511*	0	-1
CC(C)C(=O)Nc1cccc(-c2nc3ncccc3o2)c1	10	1	+	0	1
Brc1ccc(Oc2nnnn2-c2ccccc2)cc1	37*	0	5	1	.
CC(C)c1nnc(NC(=O)CC(C)c2ccccc2)s1 (centres undefined)	10	-2	12	0	.
COC(=O)C1=NN(C(=O)c2ccccc2)C(C)(O)C1 (centres undefined)	16	0	276	0	.
O=C(Oc1ccc2c3c(c(=O)oc2c1)CCC3)c1ccccc1[N+](=O)[O-]	.	.	2	0	.
SMILES	SKN-1 inh	HGIII-sPLA2 inh	SUMO Mot1 rescue	Efflux pump mplx	Yeast Mot1 SUMO
COC(=O)c1ccc(Cn2cc(Cl)cn2)cc1	16	3	652*	0	1
CCC(c1nc2ccccc2c(=O)n1-c1nc2ccccc2s1)N1C(=O)c2ccccc2C1=O (centres undefined)	13	-6	359*	4	0
CCOc1ccc(S(=O)(=O)N2CCN(CC(O)COc3cccc([N+](=O)[O-])c3)CC2)cc1 (centres undefined)	6	-13	588*	0	0
CC(=O)c1cc(-c2ccc3[nH]ccc3c2)c(=O)n2c1CCC2	.	-7	.	.	.
Cc1ccccc1NC(=O)NNC(=O)c1ccc2ccccc2c1	7	1	11	0	.
Oc1ccccc1C=NN1CCCCCC1	-8	10	.	.	.
CC(C)(C)NC(=O)C(=O)NCc1ccccn1	1	6	3	0	.
COc1ccc(CCN2CC(C(=O)N(C)CC(=O)Nc3cccc(F)c3)CC2=O)cc1OC (centres undefined)	-2	7	451*	0	0
CCOC(=O)c1cnc2c3c(noc13)CCC2	.	6	.	.	.
COc1ccc(NC(=O)c2ccccc2NC(=O)NC2CCCCC2)cc1	33	-1	522*	0	0
Cc1ccc2[nH]c3c(c2c1)CCCC3NCCO (centres undefined)	7	14	-16	0	.
COC(=O)[C@@H]1C[C@@H]2CC[C@@H](O)C[C@@H]2N1Cc1ccc(N2CCN(C)CC2)cc1	1	6	522*	0	0
O=C(N[C@H](Cc1ccccc1)C(=O)NCc1ccc2c(c1)OCO2)[C@H]1O[C@@H](n2ccc(=O)[nH]c2=O)[C@H](O)[C@@H]1O	.	-2	.	.	.
COC(=O)CCCCC1SCC(NC(=O)OC)C1NC(=O)OC (centres undefined)	-9	4	.	0	.
O=C(COC(=O)c1ccc([N+](=O)[O-])s1)c1ccc[nH]1	23	4	516*	0	-3
O=C(NNC(=O)c1ccccc1O)c1ccco1	2	-3	+	0	0
COc1cccc(NC(=O)CNC(=O)c2ccc(C)cc2)c1	-1	-3	499*	0	0
Cc1nc2ccc(N=NC3=C(O)CC(C)(C)CC3=O)cc2s1	1	11	-10	0	.
O=c1[nH]cnc2sc3c(c12)CCC3	-8	5	626*	0	0
O=C(NNc1ccccc1)C(CCO)C(=O)NNc1ccccc1	3	2	404*	0	0
COc1ccc(OC)c(NC(=O)C2CCN(S(=O)(=O)c3cccs3)CC2)c1	-17	3	-2	0	.
C#CCN(Cc1ccco1)C(=O)c1nnc2c3ccccc3n(S(=O)(=O)c3ccccc3)c2n1	.	4	.	.	.
CC(C)(C)NC(=O)c1ccc2c(c1)C1C3CCC(C3)C1C(c1ccccc1)N2 (centres undefined)	11	1	32	0	.
C=CCn1c(SCC(=O)NC2CCCC2)nc2ccccc21	31	8	.	.	.
CCCCn1c(N)c(N(CC)C(=O)C2CCC2)c(=O)[nH]c1=O	-12	-4	-1	0	.
O=C(CCN1CCc2ccccc2C1)Nc1ccc2c(c1)OCO2	-9	0	836*	0	0
Cn1c(Cn2c3ccccc3c3ccccc32)n[nH]c1=S	3	7	-9	0	.
